Data: the supplement of paper PMC6331611
± gives the standard deviation of the averaged measurements. Over roughly 1,600 compounds, “normalized intracellular growth (luminescence, IQM-normalized) in RAW264.7 macrophages” has its median near 1; the lowest 2% begin near 0.43. The sample holds the lowest values, similar compounds and a random draw of the others, so the mix is not that of the screen.

Test system: Salmonella enterica serovar Typhimurium SL1344
Assay: normalized intracellular growth (luminescence, IQM-normalized) in RAW264.7 macrophages (fraction of plate interquartile mean); higher = more bacterial growth (less inhibition)
Details: 10 µM

Row | Structure (SMILES) | normalized intracellular growth (time point: T3 (3 h)) | normalized intracellular growth (time point: Tfinal (~6 h))
1 | C[C@H]1c2cccc(O)c2C(=O)C2=C(O)[C@]3(O)C(=O)C(C(N)=O)=C(O)[C@@H](N(C)C)[C@@H]3[C@@H](O)[C@@H]21 | 0.73 ± 0.065 | 0.173 ± 0.025
2 | C[C@H]1[C@H](NC(=O)/C(=N\OC(C)(C)C(=O)O)c2csc(N)n2)C(=O)N1S(=O)(=O)O | 0.992 ± 0.04 | 0.2 ± 0.016
3 | CC(C)(O/N=C(\C(=O)N[C@@H]1C(=O)N2C(C(=O)[O-])=C(C[n+]3ccccc3)CS[C@H]12)c1csc(N)n1)C(=O)O | 0.997 ± 0.078 | 0.806 ± 0.12
4 | C=C1c2cccc(O)c2C(=O)C2=C(O)[C@]3(O)C(=O)C(C(N)=O)=C(O)[C@@H](N(C)C)[C@@H]3[C@@H](O)[C@H]12 | 0.979 ± 0.029 | 0.103 ± 0.039
5 | CN(C)c1ccc(O)c2c1C[C@H]1C[C@H]3[C@H](N(C)C)C(O)=C(C(N)=O)C(=O)[C@@]3(O)C(O)=C1C2=O | 1.01 ± 0.091 | 0.33 ± 0.14
6 | Cc1ncc([N+](=O)[O-])n1C | 0.936 ± 0.053 | 0.98 ± 0.1
7 | O.O.O=C([O-])CN(CCN(CC(=O)[O-])CC(=O)O)CC(=O)O.[Na+].[Na+] | 0.978 ± 0.021 | 1.02 ± 0.013
8 | CCCCC/C=C/CCC(=O)N[C@H]1[C@H](Oc2c3cc4cc2Oc2ccc(cc2Cl)[C@@H](O[C@@H]2O[C@H](CO)[C@@H](O)[C@H](O)[C@H]2NC(C)=O)[C@@H]2NC(=O)[C@H](NC(=O)[C@@H]4NC(=O)[C@H]4NC(=O)C(Cc5ccc(c(Cl)c5)O3)NC(=O)[C@H](N)c3ccc(O)c(c3)Oc3cc(O)cc4c3)c3ccc(O)c(c3)-c3c(OC4O[C@H](CO)[C@@H](O)[C@H](O)[C@@H]4O)cc(O)cc3[C@@H](C(=O)O)NC2=O)O[C@H](CO)[C@@H](O)[C@@H]1O (stereo not given in full) [TEICOPLANIN [A(2-1) shown]] | 0.955 ± 0.07 | 1.07 ± 0.065
9 | Nc1ccc(S(N)(=O)=O)cc1 | 0.9673 ± 0.006 | 1.07 ± 0.1
10 | C=C1c2c(Cl)ccc(O)c2C(=O)C2=C(O)[C@]3(O)C(=O)C(C(N)=O)=C(O)[C@@H](N(C)C)[C@@H]3[C@@H](O)[C@H]12.O=C(O)c1cc(S(=O)(=O)O)ccc1O | 1.01 ± 0.065 | 0.0256 ± 0.0064
11 | NCCC[C@H](N)C(=O)O | 0.972 ± 0.048 | 0.966 ± 0.13
12 | CN(C)[C@@H]1C(O)=C(C(=O)NCN2CCCC2)C(=O)[C@@]2(O)C(O)=C3C(=O)c4c(O)cccc4[C@@](C)(O)[C@H]3C[C@@H]12 | 0.973 ± 0.013 | 0.683 ± 0.41
13 | Cc1c(C)c2c(c(C)c1O)CCC(C)(CCCC(C)CCCC(C)CCCC(C)C)O2 (stereo not drawn) [alpha-TOCHOPHEROL] | 0.999 ± 0.14 | 1.1 ± 0.13
14 | CN(C)[C@@H]1C(O)=C(C(N)=O)C(=O)[C@@]2(O)C(O)=C3C(=O)c4c(O)ccc(Cl)c4[C@@](C)(O)[C@H]3C[C@@H]12 | 0.846 ± 0.031 | 0.23 ± 0.02
15 | CC(=O)Nc1ccc(C(=O)O)cc1 | 1.06 ± 0.055 | 0.967 ± 0.1
16 | C=NC(C(=O)NC1C(=O)N2C1SC(C)(C)C2C(=O)O)c1ccccc1 (stereo not given) | 0.959 ± 0.021 | 1.04 ± 0.011
17 | OCc1ccccn1 | 1.02 ± 0.06 | 0.892 ± 0.1
18 | Nc1ncnc(Nc2ccc(Cl)cc2)n1 | 1.1 ± 0.074 | 0.945 ± 0.42
19 | O=C(OCc1ccccc1)c1ccccc1 | 0.966 ± 0.057 | 0.928 ± 0.069
20 | CC(=O)N[C@@H](CCC(N)=O)C(=O)O | 0.959 ± 0.023 | 0.942 ± 0.11

Row | Structure (SMILES) | normalized intracellular growth (time point: T3 (3 h)) | normalized intracellular growth (time point: Tfinal (~6 h))
21 | Nc1ccc(S(=O)(=O)O)cc1.Nc1ccc(S(=O)(=O)O)cc1.[Zn] | 1.01 ± 0.047 | 1.15 ± 0.099
22 | CN(C)[C@@H]1C(O)=C(C(N)=O)C(=O)[C@@]2(O)C(O)=C3C(=O)c4c(O)cccc4[C@@](C)(O)[C@H]3C[C@@H]12 | 0.598 ± 0.062 | 0.209 ± 0.048
23 | CC1=C(C/C=C(\C)CCC[C@H](C)CCC[C@H](C)CCCC(C)C)C(=O)c2ccccc2C1=O | 0.968 ± 0.067 | 1.08 ± 0.064
24 | NCc1ccc(S(N)(=O)=O)cc1 | 0.686 ± 0.071 | 0.0766 ± 0.0043
25 | CCCNC(C)(C)COC(=O)c1ccccc1 | 0.828 ± 0.083 | 0.1174 ± 0.0011
26 | C=C1CC[C@H](O)C/C1=C/C=C1\CCC[C@]2(C)[C@@H]([C@H](C)/C=C/[C@H](C)C(C)C)CC[C@@H]12 | 1.04 ± 0.059 | 1.2 ± 0.086
27 | CC12CCC(CC1)C(C)(C)O2 | 1.02 ± 0.024 | 0.96 ± 0.18
28 | CC(O)(CC(=O)O)CC(=O)O | 0.971 ± 0.034 | 1.02 ± 0.061
29 | CN(C)c1cc(NC(=O)CNC(C)(C)C)c(O)c2c1C[C@H]1C[C@H]3[C@H](N(C)C)C(O)=C(C(N)=O)C(=O)[C@@]3(O)C(O)=C1C2=O | 1.01 ± 0.05 | 1.02 ± 0.18
30 | O=c1[nH]c(=O)c2ccccc2o1 | 0.963 ± 0.026 | 1.02 ± 0.078
31 | CN(C)[C@@H]1C(O)=C(C(N)=O)C(=O)[C@@]2(O)C(O)=C3C(=O)c4c(O)ccc(Cl)c4[C@@H](O)[C@H]3C[C@@H]12 | 0.727 ± 0.11 | 0.176 ± 0.0084
32 | O=C(OOC(=O)c1ccccc1)c1ccccc1 | 1 ± 0.017 | 1.05 ± 0.037
33 | CCCCC(CC)CCC(CC(C)C)OS(=O)(=O)O (stereo not given) | 1.03 ± 0.031 | 1.1 ± 0.03
34 | Nc1nccs1 | 1.03 ± 0.072 | 0.911 ± 0.12
35 | NS(=O)(=O)c1ccc(C(=O)O)cc1 | 1.006 ± 0.0098 | 0.964 ± 0.076
36 | O=C(O)CN1C(=O)c2cccc3cccc(c23)C1=O | 0.914 ± 0.099 | 1.05 ± 0.096
37 | FC(F)(F)COCC(F)(F)F | 0.946 ± 0.09 | 0.9 ± 0.27
38 | O=C(NCc1ccccc1)OCCO | 1.24 ± 0.071 | 1.33 ± 0.083
39 | CN(C)[C@@H]1C(O)=C(C(N)=O)C(=O)[C@@]2(O)C(O)=C3C(=O)c4c(O)cccc4[C@@](C)(O)[C@H]3[C@H](O)[C@@H]12 | 1.01 ± 0.074 | 0.0331 ± 0.014
40 | CN(C)CCc1c[nH]c2ccc(CS(=O)(=O)N3CCCC3)cc12 | 0.989 ± 0.027 | 1.14 ± 0.15
